The nature of experiment [1]: antimalarial activity against Dd2 strain (AID 2302;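 active means growth inhibition above 50% at the single 2 µM test dose, taken to imply half-maximal potency below 2 µM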;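 further: 0% = DMSO untreated growth and 100% = chloroquine plus artemisinin killed control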). To be noted: P. falciparum Dd2 in RBCs, LDH growth readout, 72 h; at 2 µM; stronger effect = higher value.
The nature of experiment [2]: HepG2 cytotoxicity, primary screen, cytotoxicity control for P. falciparum antimalarial project, cell-based, ATP luminescence (AID 2303;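 active means inhibition above 50%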;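 further: 0% = DMSO wells and 100% = digitonin-killed cells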). To be noted: HepG2 viability, 24-48 h, at 10 µM, stronger effect = higher value.
The target in experiment [3] is L-lactate dehydrogenase (Plasmodium falciparum (isolate CDC / Honduras)) (UniProt Q27743). As to the kind of experiment: PfLDH activity inhibition – cell lysate, 3D7 strain, counter-screen for P. falciparum growth inhibition project (AID 2304).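 Further: 0% = vehicle and 100% = reference inhibitor.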 To be noted: P. falciparum 3D7 crude extract, LDH APAD/NBT absorbance; at 2 µM; stronger effect = higher value. (A counterscreen serves to expose hits that act by an unwanted route or on another target.)
Chain of L-lactate dehydrogenase (Plasmodium falciparum (isolate CDC / Honduras)) (Q27743 whole entry, looked up): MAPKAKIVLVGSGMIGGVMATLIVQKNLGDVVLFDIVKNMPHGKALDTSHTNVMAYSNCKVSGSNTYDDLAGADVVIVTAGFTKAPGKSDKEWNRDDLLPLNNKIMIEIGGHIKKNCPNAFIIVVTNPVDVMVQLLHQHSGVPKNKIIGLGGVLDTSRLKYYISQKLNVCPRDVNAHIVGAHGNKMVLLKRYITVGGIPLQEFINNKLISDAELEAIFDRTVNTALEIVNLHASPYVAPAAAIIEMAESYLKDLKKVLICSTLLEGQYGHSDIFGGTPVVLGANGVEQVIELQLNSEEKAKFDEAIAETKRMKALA

A short description of experiment [4]: inhibition of 3D7 malaria parasite growth – strain 3D7 (AID 2306).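 Further: 0% = DMSO wells and 100% = chloroquine plus artemisinin control wells.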 The note with it: P. falciparum 3D7 erythrocytic growth, LDH absorbance, 72 h; at 2 µM; stronger effect = higher value.
Experiment [5] addresses Calcium-dependent protein kinase 1 (Plasmodium falciparum (isolate 3D7)) (UniProt P62344). The experiment in a line: PfCDPK1 kinase inhibitors, biochemical, TCAMS library (AID 1159585; cut-off not given, nearly all actives have IC50 up to about 0.98 µM;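 further: inhibitors leave more ATP so luminescence rises with inhibition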). To be noted: recombinant PfCDPK1, Kinase-Glo ATP depletion luminescence. On the technique in general: Kinase-Glo reads ATP consumption through a luciferase reaction.
Experiment [6] addresses Plasmodium falciparum protein kinase 6 (PK6, PF3D7_1337100) (UniProt Q8IDW1). The experiment in a line: PfPK6 kinase inhibitors, biochemical, TCAMS library (AID 1159586). The note with it: recombinant PfPK6, Kinase-Glo ATP depletion luminescence.
In experiment [7] the target is Protein kinase 7 (PK7), Plasmodium falciparum 3D7 (PF3D7_0213400) (UniProt Q7YTF7). As to the kind of experiment: inhibition of Plasmodium PK7 catalytic activity – biochemical, TCAMS antimalarial set, Kinase-Glo luminescence (AID 1159587). To be noted: recombinant PfPK7, Kinase-Glo ATP depletion luminescence.
Chain of Protein kinase 7 (PK7), Plasmodium falciparum 3D7 (PF3D7_0213400) (Q7YTF7 1-343): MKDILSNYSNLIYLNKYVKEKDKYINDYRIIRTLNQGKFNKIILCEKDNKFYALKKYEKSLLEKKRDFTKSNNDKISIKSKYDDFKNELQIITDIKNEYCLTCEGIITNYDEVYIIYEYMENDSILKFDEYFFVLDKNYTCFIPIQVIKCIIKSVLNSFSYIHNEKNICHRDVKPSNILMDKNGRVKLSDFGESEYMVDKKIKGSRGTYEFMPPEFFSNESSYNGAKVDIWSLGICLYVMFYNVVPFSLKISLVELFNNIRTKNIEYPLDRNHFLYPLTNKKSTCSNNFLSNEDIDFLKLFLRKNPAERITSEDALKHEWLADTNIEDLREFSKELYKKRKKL
In experiment [8] the target is Calcium-dependent protein kinase 4 (Plasmodium falciparum (isolate 3D7)) (UniProt Q8IBS5). The experiment in a line: PfCDPK4 kinase inhibitors, biochemical, TCAMS library (AID 1159588; cut-off not given, nearly all actives have IC50 up to about 0.91 µM). The note with it: recombinant PfCDPK4, Kinase-Glo ATP depletion luminescence.
Chain of Calcium-dependent protein kinase 4 (Plasmodium falciparum (isolate 3D7)) (Q8IBS5 whole entry, looked up): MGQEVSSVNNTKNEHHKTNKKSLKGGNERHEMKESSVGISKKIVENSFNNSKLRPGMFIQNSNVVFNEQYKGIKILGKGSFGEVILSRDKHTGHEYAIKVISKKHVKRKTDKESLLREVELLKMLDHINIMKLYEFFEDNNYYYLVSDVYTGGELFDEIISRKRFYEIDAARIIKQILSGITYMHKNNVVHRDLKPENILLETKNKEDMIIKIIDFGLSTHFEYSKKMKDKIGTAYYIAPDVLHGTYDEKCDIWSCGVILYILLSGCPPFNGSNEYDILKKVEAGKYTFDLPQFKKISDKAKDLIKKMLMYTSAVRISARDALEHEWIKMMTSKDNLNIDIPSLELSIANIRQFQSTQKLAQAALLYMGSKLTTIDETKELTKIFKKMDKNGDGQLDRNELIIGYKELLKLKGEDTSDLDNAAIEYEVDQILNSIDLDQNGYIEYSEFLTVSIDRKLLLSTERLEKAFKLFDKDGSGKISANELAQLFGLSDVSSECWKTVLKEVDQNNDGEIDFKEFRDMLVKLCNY

Unmarked numbers belong to inactive results. For some of these results: Measured potencies and affinities stand elsewhere. Active and inactive are the calls of the source. Unless noted, how the calls were made is not given here.

Chain of Calcium-dependent protein kinase 1 (Plasmodium falciparum (isolate 3D7)) (P62344 whole entry, looked up): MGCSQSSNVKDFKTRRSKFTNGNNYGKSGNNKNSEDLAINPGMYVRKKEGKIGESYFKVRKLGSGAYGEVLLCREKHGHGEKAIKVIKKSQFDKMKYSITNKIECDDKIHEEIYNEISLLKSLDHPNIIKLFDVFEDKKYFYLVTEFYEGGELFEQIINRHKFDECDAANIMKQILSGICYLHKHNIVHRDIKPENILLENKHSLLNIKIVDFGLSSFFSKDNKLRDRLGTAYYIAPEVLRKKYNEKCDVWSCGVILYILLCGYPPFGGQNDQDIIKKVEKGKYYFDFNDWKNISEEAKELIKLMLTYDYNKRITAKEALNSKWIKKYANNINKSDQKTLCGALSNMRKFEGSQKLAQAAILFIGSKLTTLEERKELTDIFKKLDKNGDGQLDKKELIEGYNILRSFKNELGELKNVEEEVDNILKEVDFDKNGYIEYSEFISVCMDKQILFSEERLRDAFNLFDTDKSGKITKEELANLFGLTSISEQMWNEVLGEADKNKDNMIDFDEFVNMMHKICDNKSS
Chain of Plasmodium falciparum protein kinase 6 (PK6, PF3D7_1337100) (Q8IDW1 1-305): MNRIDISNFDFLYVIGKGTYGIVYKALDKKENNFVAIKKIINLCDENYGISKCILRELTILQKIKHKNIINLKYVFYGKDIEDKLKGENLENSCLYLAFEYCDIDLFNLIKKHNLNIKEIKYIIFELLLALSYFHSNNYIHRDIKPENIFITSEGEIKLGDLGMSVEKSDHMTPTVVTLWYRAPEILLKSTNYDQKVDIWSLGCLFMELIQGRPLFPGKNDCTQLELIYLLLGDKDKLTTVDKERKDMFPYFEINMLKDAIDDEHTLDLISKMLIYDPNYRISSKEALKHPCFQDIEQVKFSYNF

Take `OC1CCCN(Cc2cccc(-c3ccc(-c4nc5ccc(C(F)(F)F)cc5[nH]4)cc3)c2)C1` (stereo not given): the growth inhibition in experiment [1] was 91% (active); in experiment [4], 100% (active). In addition, the inhibition (commonly the drop in the measured response relative to a control, in per cent) in experiment [2] was 27%; in experiment [3], 4%. Moreover, the result in experiment [5], in experiment [6], in experiment [7] and in experiment [8] was inactive.

As to `COc1ccc2ccc(F)c(CCN3CCC(NCc4cc5c(cn4)OCCO5)CC3)c2n1`, the growth inhibition was 36% in experiment [1] and 96% (active) in experiment [4]. Further, the inhibition in experiment [2] was 15%; in experiment [3], 3%. Besides, the outcome in experiment [5], in experiment [6], in experiment [7] and in experiment [8] was inactive.

With `COc1ccc2nccc([C@@H](O)CN3CCC(NCc4ccc5scnc5c4)CC3)c2c1`, the growth inhibition is 93% (active) in experiment [1] and 101% (active) in experiment [4]. Also, the values for the inhibition in experiment [2] and in experiment [3] were 17% and -1%, respectively. In addition, the result in experiment [5], in experiment [6], in experiment [7] and in experiment [8] was inactive.

With `CC(C)C(C(=O)Nc1ccc2c(c1)OCO2)c1ccc(Cl)cc1` (stereo not given), the values for the growth inhibition in experiment [1] and in experiment [4] were 89% (active) and 98% (active), respectively. Also, the inhibition in experiment [2] is 25%; in experiment [3], -7%. Further, the outcome in experiment [5], in experiment [6], in experiment [7] and in experiment [8] was inactive.

In the case of `Cc1[nH]c2ccc(NS(C)(=O)=O)cc2c1C1CCN(CCC2CCN(C(=O)/C=C/c3ccc(Cl)c(Cl)c3)CC2)CC1`, the growth inhibition was 94% (active) in experiment [1] and 100% (active) in experiment [4]. Further, the results for the inhibition in experiment [2] and in experiment [3] were 23% and -1%, respectively. The outcome in experiment [5], in experiment [6], in experiment [7] and in experiment [8] was inactive.

As to `NC1CCN(Cc2cccc(-c3ccc(-c4nc5ccc(F)cc5[nH]4)cc3)c2)C1` (stereo not given), the growth inhibition in experiment [1] and in experiment [4] was 99% (active) each time. For the same compound, the inhibition in experiment [2] was 24%; in experiment [3], -1%. The result in experiment [5], in experiment [6], in experiment [7] and in experiment [8] was inactive.

For the compound `Cc1ccc(C(O)CNc2ccnc(Nc3cccc(-c4csc(C)n4)c3)n2)cc1` (stereo not given), the growth inhibition in experiment [1] is 31%; in experiment [4], 92% (active). Besides, the inhibition is 17% in experiment [2] and -2% in experiment [3]. Also, the result in experiment [5], in experiment [6], in experiment [7] and in experiment [8] was inactive.

For the compound `O=C(/C=C/c1ccc(Cl)c(Cl)c1)NC1CCC(CN2CCC(c3nc4ccccc4s3)CC2)CC1` (stereo not given), the growth inhibition was 32% in experiment [1] and 87% (active) in experiment [4]. Besides, the figures for the inhibition in experiment [2] and in experiment [3] were 50% (active) and -4%, respectively. In addition, the outcome in experiment [5], in experiment [6], in experiment [7] and in experiment [8] was inactive.

For the compound `CN1CCC(N(Cc2ccc(-c3ccc(Cl)cc3)cc2)C(=O)Cn2c(CCc3cccc(F)c3F)cc(=O)c3ccccc32)CC1`, the growth inhibition in experiment [1] is 88% (active); in experiment [4], 97% (active). For the same compound, the values for the inhibition in experiment [2] and in experiment [3] were 93% (active) and -3%, respectively. The result in experiment [5], in experiment [6], in experiment [7] and in experiment [8] was inactive.

`O=C(/C=C/c1ccc(Cl)c(Cl)c1)NCCCCCCN1CCN(C(=O)Nc2ccc(Cl)c(Cl)c2)CC1`: the growth inhibition in experiment [1] is 0%; in experiment [4], 88% (active). Further, the inhibition in experiment [2] was 23%; in experiment [3], -1%. In addition, the result in experiment [5], in experiment [6], in experiment [7] and in experiment [8] was inactive.

In the case of `CN1CCC(NCc2ccc(-c3ccc(S(=O)(=O)NCc4ccccc4)cc3)cc2)CC1`, the growth inhibition was 51% (active) in experiment [1] and 99% (active) in experiment [4]. In addition, the inhibition in experiment [2] was 40%; in experiment [3], 2%. The result in experiment [5], in experiment [6], in experiment [7] and in experiment [8] was inactive.

Consider `CC(=NN=C(N)N)c1ccc2c(c1)Cc1ccccc1-2`, for which the growth inhibition in experiment [1] is 10%; in experiment [4], 101% (active). Further, the inhibition in experiment [2] was 44%; in experiment [3], 5%. Besides, the result in experiment [5], in experiment [6], in experiment [7] and in experiment [8] was inactive.

As for `CC(C)c1ccc(NC(=O)N[C@H]2CCN(CCCCCNC(=O)/C=C/c3ccc(Cl)c(Cl)c3)C2)cc1`, the growth inhibition in experiment [1] is 14%; in experiment [4], 100% (active). For the same compound, the inhibition in experiment [2] is 56% (active); in experiment [3] it was 7%. Further, the result in experiment [5], in experiment [6], in experiment [7] and in experiment [8] was inactive.

For `CCc1ccc(CN2CCC(CNC(=O)c3cc(-c4ccccc4F)cs3)C2)cc1` (stereo not given), the growth inhibition was 3% in experiment [1] and 100% (active) in experiment [4]. Besides, the results for the inhibition in experiment [2] and in experiment [3] were 29% and -2%, respectively. The result in experiment [5], in experiment [6], in experiment [7] and in experiment [8] was inactive.

Regarding `Fc1cccc(COc2ccc(Nc3ncnc4sc(C#Cc5ncc[nH]5)cc34)cc2Cl)c1`, the growth inhibition in experiment [1] is 95% (active); in experiment [4], 100% (active). Besides, the inhibition in experiment [2] was 55% (active); in experiment [3], -3%. Also, the outcome in experiment [5], in experiment [6], in experiment [7] and in experiment [8] was inactive.

As to `COc1ccc2nccc([C@@H](O)CN3CCC(NCc4ccc5c(n4)NCCC5)CC3)c2c1`, the values for the growth inhibition in experiment [1] and in experiment [4] were 39% and 101% (active), respectively. Moreover, the inhibition was 21% in experiment [2] and -3% in experiment [3]. Moreover, the result in experiment [5], in experiment [6], in experiment [7] and in experiment [8] was inactive.

`COc1cccc(NC(=O)Nc2ccc(Nc3nc(C)cc(N(C)C)n3)cc2)c1`: the growth inhibition in experiment [1] is 100% (active); in experiment [4], 101% (active). For the same compound, the inhibition in experiment [2] was 14%; in experiment [3] it was 5%. Moreover, the result in experiment [5], in experiment [6], in experiment [7] and in experiment [8] was inactive.

On to `Cc1onc(-c2ccc(Cl)cc2)c1-c1ccnn1S(=O)(=O)c1ccc(Cl)cc1`, for which the figures for the growth inhibition in experiment [1] and in experiment [4] were 99% (active) and 101% (active), respectively. Also, the inhibition in experiment [2] was -3%; in experiment [3] it was 3%. Besides, the result in experiment [5], in experiment [6], in experiment [7] and in experiment [8] was inactive.

As to `CC(C)CNCc1cccc(-c2cccc(CN(CCCN3CCN(C)CC3)C(=O)Nc3ccccc3)c2)c1`, the figures for the growth inhibition in experiment [1] and in experiment [4] were 76% (active) and 95% (active), respectively. In addition, the inhibition in experiment [2] is 25%; in experiment [3], 1%. The outcome in experiment [5], in experiment [6], in experiment [7] and in experiment [8] was inactive.

On to `CN1CCN(C(C(=O)NCc2cc(Cl)cc(Cl)c2)c2ccc(Nc3cccc(C(F)(F)F)c3)cc2)CC1` (stereo not given), for which the results for the growth inhibition in experiment [1] and in experiment [4] were 98% (active) and 85% (active), respectively. The inhibition in experiment [2] is 49%; in experiment [3] it was 5%. For the same compound, the result in experiment [5], in experiment [6], in experiment [7] and in experiment [8] was inactive.
